The record followed here is PubChem BioAssay (NCI).

The panel holds about 83,000 compounds, 20% with a hit somewhere; the sample as a whole holds those more often.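 The endpoint reported here, percent growth, reads 100 for growth as untreated, 0 for no net growth and -100 for all cells dead.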 Values without a mark were called inactive. Activity calls are given as the source filed them. How the source made its calls: active means growth percent below 10; inactive means the rest.

Among the test systems are DU-145 prostate; K-562 leukemia; MALME-3M melanoma; MDA-MB-231 breast; RXF 393 renal; SF-268 CNS; SF-295 CNS; SF-539 CNS; M14 melanoma; UACC-257 melanoma.
What all share (assay): NCI-60 one-dose screen, 48 h (100 = growth as untreated, 0 = no growth, -100 = all killed)
Holding throughout (settings): 10 µM unless noted

With `COc1ccc(-c2nc(Nc3ccc(-c4nc5ccccc5[nH]4)cc3)nc(N3CCOCC3)n2)cc1`, the growth was 38.5% with DU-145 prostate; -22% (active) with K-562 leukemia; -65.7% (active) in the assay on MALME-3M melanoma; 5.74% (active) in the assay on MDA-MB-231 breast; -67.5% (active) in the assay on RXF 393 renal; 34.1% with SF-268 CNS. In addition, the values for the growth with SF-295 CNS, with SF-539 CNS and in the assay on M14 melanoma were -63.5% (active), 0.307% (active) and -7.64% (active), respectively.

In the case of `CC(=O)O[C@@H]1CCN2C(=O)N(C)c3ccccc3[C@@H]2C1`, the growth was 121% in the assay with DU-145 prostate; 93.5% in the assay with K-562 leukemia; 94.7% in the assay on MALME-3M melanoma; 111% in the assay on MDA-MB-231 breast; 115% in the assay on RXF 393 renal; 113% with SF-268 CNS. For the same molecule, the growth with SF-295 CNS was 88.9%; in the assay on SF-539 CNS, 97.7%; in the assay on M14 melanoma, 101%.

In the case of `COc1cccc(-c2nn(-c3ccccc3)cc2-c2ccnc(NCCNS(=O)(=O)c3cccc(F)c3)c2)c1`, the growth in the assay with DU-145 prostate is 58%; in the assay with K-562 leukemia, 11.9%; in the assay on MALME-3M melanoma it was 78.2%; in the assay on MDA-MB-231 breast, 9.24% (active); with RXF 393 renal it was 44.1%; in the assay on SF-268 CNS, 48.1%. In addition, the growth with SF-295 CNS is 13.2%; in the assay with SF-539 CNS, 52.3%; in the assay with M14 melanoma it was 27.2%.

For `Cn1c(=O)c2c(ncn2CC(=O)Nc2ccc(S(N)(=O)=O)cc2)n(C)c1=O`, the growth was 107% in the assay on DU-145 prostate; 97.4% in the assay on K-562 leukemia; 118% with MALME-3M melanoma; 105% in the assay on MDA-MB-231 breast; 106% in the assay on RXF 393 renal; 101% in the assay on SF-268 CNS. Moreover, the growth with SF-295 CNS is 103%; in the assay on SF-539 CNS, 96.3%; in the assay with M14 melanoma it was 97.1%.

Regarding `CNC(=O)c1cc(Oc2ccc3nc(NC(=O)Nc4ccc(Cl)cc4)sc3c2)ccn1`, the growth with DU-145 prostate is 53.2%; in the assay with K-562 leukemia it was 65.6%; in the assay with MALME-3M melanoma it was 17.7%; with MDA-MB-231 breast it was 34.4%; in the assay on RXF 393 renal, 50.8%; with SF-268 CNS, 56.2%. Also, the values for the growth in the assay with SF-295 CNS, with SF-539 CNS and with M14 melanoma were 66.3%, 83.5% and 63%, respectively.

For the molecule `Cn1c(=O)c2c(ncn2CCC(=O)Nc2ccc(F)cc2)n(C)c1=O`, the growth in the assay on DU-145 prostate was 105%; with K-562 leukemia, 96%; with MALME-3M melanoma it was 114%; in the assay with MDA-MB-231 breast, 102%; in the assay with RXF 393 renal, 115%; in the assay with SF-268 CNS, 103%. Further, the growth with SF-295 CNS was 105%; in the assay with SF-539 CNS, 96.9%; with M14 melanoma it was 97.8%.

Turning to `COc1ccccc1CNc1nc(N)nc2[nH]c3ccc(O)cc3c12`, the growth in the assay with DU-145 prostate is 91%; in the assay on K-562 leukemia it was 11.1%; in the assay with MALME-3M melanoma it was 53.6%; with MDA-MB-231 breast, 26.8%; in the assay on RXF 393 renal, 78%; with SF-268 CNS, 64.7%. For the same molecule, the growth was 49.6% in the assay on SF-295 CNS, 45.5% with SF-539 CNS and 10.5% with M14 melanoma.

As for `COc1cc2c3c(c4c5ccccc5[nH]c4c2c(OC)c1OC)C(=O)N(O)C3=O`, the growth is 71.7% in the assay on DU-145 prostate; 20.8% in the assay on K-562 leukemia; 78.5% with MALME-3M melanoma; 44.2% in the assay with MDA-MB-231 breast; 52.2% in the assay on RXF 393 renal; 49.3% in the assay with SF-268 CNS. The growth with SF-295 CNS is 47.8%; with SF-539 CNS, 30.9%; with M14 melanoma it was 37.5%.

`COc1cccc(-c2nn(-c3ccccc3)cc2-c2ccnc(NCCCNS(=O)(=O)c3ccc(Br)cc3)c2)c1`: the growth is 72.6% in the assay on DU-145 prostate; 19.1% in the assay with K-562 leukemia; 71.9% in the assay with MALME-3M melanoma; 42.4% in the assay on MDA-MB-231 breast; 44.7% in the assay on RXF 393 renal; 55.2% in the assay with SF-268 CNS. In addition, the growth with SF-295 CNS is 37.7%; with SF-539 CNS, 76.3%; in the assay on M14 melanoma, 47.4%.

`COC(=O)[C@]12CC[C@@H](C)[C@H](C)[C@@H]1C1=CC[C@@H]3[C@@]4(C)CC(=O)[C@H](OC(=O)c5ccco5)[C@@]5(C)COC(=C45)C[C@@]3(C)[C@]1(C)CC2`: the growth in the assay with DU-145 prostate is 37.9%; in the assay on K-562 leukemia it was 23.7%; in the assay on MALME-3M melanoma, 21.9%; in the assay on MDA-MB-231 breast it was 40.4%; in the assay with RXF 393 renal it was 44.5%; with SF-268 CNS, 40.7%. Moreover, the growth in the assay on SF-295 CNS was 35.6%; in the assay with SF-539 CNS, 39%; in the assay on M14 melanoma it was 22.2%.

Regarding `COc1cc(-c2c(C#N)c(-c3cccs3)nc3c2c(-c2ccccc2)nn3-c2ccccc2)ccc1O`, the growth in the assay with DU-145 prostate is 85.6%; in the assay on K-562 leukemia, 66.2%; in the assay with MALME-3M melanoma it was 87.2%; in the assay on MDA-MB-231 breast it was 87.8%; in the assay with RXF 393 renal it was 94.4%; in the assay on SF-268 CNS, 80.4%. Besides, the growth in the assay on SF-295 CNS was 98.2%; with SF-539 CNS, 93.5%; in the assay with UACC-257 melanoma, 81.3%; with M14 melanoma, 89.3%.

Regarding `c1ccc(-c2nc(Nc3ccc(-c4nc5ccccc5[nH]4)cc3)nc(N3CCOCC3)n2)cc1`, the growth with DU-145 prostate is -27.8% (active); with K-562 leukemia, -30.1% (active); with MALME-3M melanoma it was -77.3% (active); in the assay with MDA-MB-231 breast, -63.3% (active); in the assay with RXF 393 renal, -75.1% (active); with SF-268 CNS, -43.4% (active). The figures for the growth in the assay on SF-295 CNS, in the assay on SF-539 CNS and with M14 melanoma were -76.4% (active), -76.8% (active) and -80.7% (active), respectively.

For the molecule `O=S(=O)(NCCNc1cc(-c2cn(-c3ccccc3)nc2-c2cccc(O)c2)ccn1)c1ccccc1`, the growth in the assay with DU-145 prostate is 76.2%; in the assay with K-562 leukemia it was 9.58% (active); in the assay on MALME-3M melanoma, 76.4%; in the assay with MDA-MB-231 breast, 28%; with RXF 393 renal, 66.3%; in the assay with SF-268 CNS, 69.7%. Besides, the figures for the growth in the assay with SF-295 CNS, with SF-539 CNS and in the assay on M14 melanoma were 43.2%, 70% and 53.9%, respectively.

As for `C=C1C(=O)O[C@H]2[C@H]1CC/C(Cn1cc(-c3ccc(F)cc3)nn1)=C\CC[C@@]1(C)O[C@@H]21`, the growth was -71.3% (active) in the assay with DU-145 prostate; -20.3% (active) in the assay with K-562 leukemia; -58.1% (active) in the assay with MALME-3M melanoma; -46.2% (active) with MDA-MB-231 breast; -68.1% (active) in the assay on RXF 393 renal; 5.29% (active) with SF-268 CNS. Further, the growth with SF-295 CNS is 86.4%; with SF-539 CNS, -34.6% (active); with M14 melanoma, -40.3% (active).
